Screening results from PubChem BioAssay.
In the library only some 7.9% were active in any assay of this set; here they are far more common.
KB-3-1 tox = qHTS assay for MDR1-selective chemotherapeutics: Primary screen using the parental adenocarcinoma cell KB-3-1. KB-3-1 viability, CellTiter-Glo ATP luminescence, 72 h. 1.4% of 400,000 active. AID 1347075, 2019. Potency, µM (titrated, usually from 46.1 µM), hits mostly cytotoxic; further: nearly all actives have a fitted effect of over 60% in size
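KB-3-1 parental drug-naive adenocarcinoma cells in DMEM/10% FBS, incubated 72 h at 37 C with pin-transferred compounds across a concentration series. Viability by CellTiter-Glo luminescence; concentration-response curves fitted after normalization.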
HT1080 IDH1KD tx = qHTS for induction of synthetic lethality in tumor cells producing 2HG: qHTS for the HT-1080-IDH1KD cell line; HT-1080 IDH1 knockdown viability, ATP luminescence, 48 h; Potency, µM (titrated, usually from 46.1 µM), hits mostly cytotoxic; 2% of 360,000 active; AID 686971, 2013
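CellTiter-Glo luminescence after 48 h compound exposure at 37 degrees C of IDH1-knockdown HT-1080 cells in 5% FBS RPMI. %Activity scaled between DMSO wells and cell-free media wells, with curves fitted and assigned curve classes.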
MCF10A rerep = A quantitative high throughput screen for small molecules that induce DNA re-replication in MCF 10a normal breast cells; Potency, µM (series often up to 46.1 µM), most hits filed as activators; 2.9% of 350,000 active; MCF 10A DNA re-replication, Hoechst nuclear intensity, 48 h; AID 624296, 2012; further: nearly all actives have a fitted effect of over 50% in size
KB-V1 MDR tox = qHTS assay for MDR1-selective chemotherapeutics: Primary screen using the drug-selected MDR subline cells KB-V1 | KB-V1 MDR cells viability, CellTiter-Glo, 72 h | Potency, µM (titrated, usually from 46.1 µM), usual class: cytotoxic | 3.4% of 400,000 active | AID 1347076, 2019; further: nearly all actives have a fitted effect of over 60% in size
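qHTS viability screen in drug-selected KB-V1 MDR cells: 72 h compound treatment at 37 degrees C, ATP luminescence end point.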
SW480 rereplic = A quantitative high throughput screen for small molecules that induce DNA re-replication in SW480 colon adenocarcinoma cells. SW480 DNA re-replication, Hoechst DNA content imaging, 48 h. Potency, µM (highest dose often 46.1 µM), hits mostly activators. 1.8% of 340,000 active; further: nearly all actives have a fitted effect of over 55% in size
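Image-based read-out: total Hoechst fluorescence of nuclei (405 nm excitation, 500-530 nm emission), with hits raising the fraction of high-intensity nuclei. SW480 colon cells incubated 48 hr with compounds at 37 C.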
HT1080NT lethal = qHTS for induction of synthetic lethality in tumor cells producing 2HG: qHTS for the HT-1080-NT fibrosarcoma cell line; AID 686970, 2013; HT-1080-NT fibrosarcoma viability, CellTiter-Glo ATP luminescence, 48 h; 1.6% of 360,000 active; Potency, µM (titrated, usually from 46.1 µM), usual class: cytotoxic;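 further: NT is the 2HG producing partner of a matched IDH1 knockdown line; nearly all actives have a fitted effect of over 55% in size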
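A 48-hour cytotoxicity screen used HT-1080-NT cells plated 2 hours before compound delivery. ATP-based CellTiter-Glo luminescence measured viability, normalized to DMSO and no-cell controls.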
Numbers stand for hits; n = inactive; u = inconclusive; x = no result shown; [ ] = dose if it differs, or a comment. The call rests on the fitted dose curve; in most records, active means well fitted curve in the direction sought with a large enough effect; inconclusive means small, poorly fitted or top-dose-only effect, or another doubt; inactive means no such curve, though single readings can be large; an effect the other way counts as inactive or inconclusive.

SMILES | KB-3-1 tox | HT1080 IDH1KD tx | MCF10A rerep | KB-V1 MDR tox | SW480 rereplic | HT1080NT lethal
COCCNc1nc(Oc2ccc(C(N)=O)cc2)c2sccc2n1 | n | n | x | n | x | n
CCOc1ccc(-n2c(-c3ccc(Br)cc3)cc3c2CC(C)(C)CC3=O)cc1 | n | x | x | n | x | x
Cc1cc(NC(=O)CCCC(=O)N(c2ccccc2)C(C(=O)NC2CCCCC2)c2cccs2)no1 (stereo not given) | n | n | n | 2.06µM | n | n
O=C(Nc1ccccc1)C1Cc2c(-c3ccccc3Oc3ccccc3)ccnc2O1 (stereo not given) | n | u | x | n | x | u
C=CCn1c(SCC(=O)NNC(=O)Nc2ccc(C)cc2)nnc1-c1ccccc1 | n | n | n | n | n | n
Cn1cc(SCC(=O)O)c2ccccc21 | n | n | n | n | n | n
Clc1ccc(CNc2nc(CN3CCOCC3)nc3scc(-c4ccccc4)c23)cc1 | u | n | 13µM | 20.6µM | n | n
Cc1cccc(CNc2ncnc3ccc(-c4ccoc4)cc23)c1 | n | x | 2.59µM | n | n | x
CC(C)c1nc2sc3c(N4CCCCC4)ncnc3c2c2c1CCCC2 | n | x | x | n | x | x
CC(=O)N1CCc2cc(Br)cc(S(=O)(=O)N3CCN(c4cccc(C)c4)C(C)C3)c21 (stereo not given) | n | x | x | n | x | x
Cc1ccc(N2C(=O)c3cccc4c(N)ccc(c34)C2=O)c2cccnc12 | u | 0.0073µM | u | 0.58µM | u | 0.021µM
COc1cc(CCC(=O)Nc2cccc(S(=O)(=O)N(C)C)c2)cc(OC)c1OC | n | n | n | 21µM | u | n
COc1ccc2nc(/C(C#N)=C\c3ccc(C(=O)O)cc3)[nH]c2c1 | n | u | n | n | 18.4µM | n
COc1ccc(C(=O)C=CNNC(=O)c2ccc(Cl)cc2)cc1 | u | u | 5.8µM | u | 3.7µM | n
COc1ccccc1C(CNc1ccc(S(=O)(=O)N2CCCC2)cc1[N+](=O)[O-])N(C)C (stereo not given) | n | n | u | 12µM | n | u
CN(C)c1ccc(/C=C/c2cccc3ccccc23)cc1 | n | x | x | n | x | x
COc1ccccc1C(=O)NC(=S)NNC(=O)c1sc2ccccc2c1Cl | n | u | 5.17µM | n | n | u
CC1Cc2ccccc2N1C(=O)CSc1nnc(-c2ccccc2Cl)o1 (stereo not given) | n | x | x | n | x | x
Cc1ccc(C)c(N2CCN(C(=O)c3cnn(C(C)(C)C)c3C3CCN(C(=O)OC(C)(C)C)CC3)CC2)c1 | n | x | x | n | x | x
CC1(C(=O)Nc2ccc(F)c(Cl)c2)Cc2c(-c3ccc(C(N)=O)cc3)ccnc2O1 (stereo not given) | n | 21µM | x | u | x | u
CC(=O)NC(c1ccccc1)c1nc(-c2cnc3ccccc3c2)cs1 (stereo not given) | u | n | x | n | x | n
CN(Cc1ccccc1)S(=O)(=O)c1ccc(NC(=S)NC(=O)C2CCCC2)cc1 | 6.5µM | 8.9µM | 15µM | 4.1µM | 3.3µM | 7.1µM
CCCCCn1c(=NC(C)=O)c(C#N)cc2c(=O)n3ccccc3nc21 | n | n | u | n | u | n
CC(C)C(=O)OCC(=O)[C@@]12OC(C3CCCCC3)O[C@@H]1CC1C3CCC4=CC(=O)C=C[C@]4(C)C3[C@@H](O)C[C@@]12C (stereo not given in full) | x | x | u | x | 11.9µM | x
O=C(COc1ccccc1[N+](=O)[O-])Nc1ccc(N2CCN(C(=O)c3cccs3)CC2)cc1 | n | u | n | 9.2µM | n | n
